Assay in all cases: NCI-60 one-dose screen, 48 h (100 = growth as untreated, 0 = no growth, -100 = all killed)
Common to all, as to details: 10 µM unless noted

Test [1] relates to DU-145 prostate.
The test system of test [2] is K-562 leukemia.
Test [3] concerns MALME-3M melanoma.
Test [4] relates to MDA-MB-231 breast.
Test [5] has as its system RXF 393 renal.
Test [6] relates to SF-268 CNS.
Test [7] has as its system SF-295 CNS.
Test [8] has as its system SF-539 CNS.
In test [9] the test system is UACC-257 melanoma.
The subject of test [10] is M14 melanoma.
Test [11] has as its system HCT-15 colon.
For test [12], the system named is HT29 colon.
Test [13] deals with SNB-75 CNS.
The subject of test [14] is SNB-19 CNS.
The test system of test [15] is U251 CNS.
In test [16] the test system is PC-3 prostate.
The subject of test [17] is SK-MEL-5 melanoma.
For test [18], the system named is UACC-62 melanoma.
The subject of test [19] is LOX IMVI melanoma.
Test [20] deals with SK-MEL-28 melanoma.

The panel holds about 83,000 compounds, 20% with a hit somewhere; the sample as a whole holds those more often.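 Single-dose data. Exposure time 48 hours. Values below 10 considered active.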 Unmarked numbers belong to inactive results. Calls of active or inactive are those of the source.

Consider `N#C/C(=C\c1ccc(-c2ccc(Cl)cc2)o1)C(=O)Nc1ncc(Cc2ccc(Cl)cc2)s1`, for which the growth was 19.6% in [1]; 62.2% in test [2]; 5.36% (active) in test [3]; 36.7% in [4]; 109% in [5]; 71.6% in test [6]. In addition, the growth in [7] was 9.09% (active); in [8] it was 27.1%; in test [9], -28.3% (active); in [10], 39.1%; in [11], 37.6%; in test [12], 62.4%. Also, the growth in [13] was -31.1% (active); in test [14], 79.1%; in [15], -33.9% (active); in test [16] it was 28.8%; in test [17] it was 94.7%; in [18] it was 46.1%. The growth in [19] is 15.5%; in test [20], 34.2%.

As for `Cc1nn(-c2ccccc2)c(Oc2ccccn2)c1-c1nc2ccccc2s1`, the growth in test [1] is 98.6%; in test [2], 90.7%; in [3] it was 103%; in test [4] it was 124%; in test [5], 86.1%; in [6], 92.9%. For the same compound, the growth in test [7] is 115%; in test [8] it was 108%; in test [9] it was 98%; in test [10], 108%; in test [11], 91.4%; in test [12] it was 92.6%. Also, the growth was 97% in test [13]; 100% in test [14]; 97.8% in test [15]; 91% in test [16]; 84.4% in test [17]; 91.4% in [18]. Besides, the results for the growth in test [19] and in test [20] were 97.3% and 106%, respectively.

With `CN1CCN(c2ccc(NC(=O)c3cncnc3Nc3ccc(OCc4ccccn4)c(Cl)c3)cc2)CC1`, the growth is 56.5% in [1]; -21.4% (active) in test [2]; -55.1% (active) in [3]; -11.2% (active) in test [4]; 27.9% in test [5]; 68.9% in test [6]. Besides, the growth in test [7] was 61%; in test [8], -12.7% (active); in [9], 39%; in test [10], -72.8% (active); in test [11], -44.4% (active); in [12], -14.8% (active). In addition, the growth in test [13] was 59.8%; in test [14], 69.6%; in [15], 2.96% (active); in [16], 61%; in test [17] it was 47.2%; in test [18], -69.9% (active). The growth in test [19] is -22.1% (active); in test [20], -86% (active).

Regarding `COc1ccc(-c2csc(N(C(=O)N3CCN(c4cc5c(cc4F)c(=O)c(C(=O)O)cn5C4CC4)CC3)c3ccccc3)n2)cc1`, the growth in test [1] was 17.6%; in [2], 14%; in [3] it was 9.18% (active); in test [4], 28.3%; in [5] it was 35.8%; in [6] it was 22.9%. For the same compound, the growth in [7] is 3.69% (active); in [8], 9.1% (active); in [9], 12.4%; in test [10], 26.6%; in [11], 9.72% (active); in test [12] it was 3.36% (active). In addition, the growth is 22.5% in test [13]; 20.8% in test [14]; 19.1% in test [15]; 9.97% (active) in test [16]; -21.6% (active) in [17]; 13% in test [18]. For the same compound, the figures for the growth in test [19] and in test [20] were 2.06% (active) and 36.3%, respectively.

Consider `CCOC(=O)C(=Cc1cccc(Br)c1)C(=O)OCC`, for which the growth in [1] was 4.57% (active); in test [2], 21.3%; in test [3], 73.1%; in test [4] it was 38.1%; in test [5] it was 40.3%; in test [6] it was 25.7%. Besides, the growth is 97% in test [7]; 4.36% (active) in test [8]; 35% in [9]; 32.9% in test [10]; 15.1% in test [11]; 18% in [12]. Further, the growth in test [13] was 13.2%; in [14], 50.9%; in test [15] it was 26.8%; in [16] it was 40.8%; in test [17], 50.3%; in test [18], 44.2%. In addition, the growth is -8.96% (active) in [19] and 39.2% in test [20].

Regarding `COc1ccc(C(=O)C2C(c3ccc(OC)cc3)CN(C)C23C(=O)Nc2ccccc23)cc1` (centres undefined), the growth was 99% in test [1]; 77.1% in test [2]; 92.7% in test [3]; 93.9% in test [4]; 80.8% in [5]; 89.7% in [6]. The growth in test [7] was 90.6%; in test [8] it was 104%; in [9], 97.5%; in test [10] it was 98.9%; in test [11], 86.9%; in [12] it was 84.3%. Further, the growth in test [13] is 76.7%; in [14] it was 86%; in test [15], 92.9%; in test [16], 75.3%; in [17] it was 99.1%; in test [18], 66.3%. Also, the growth in test [19] was 93%; in test [20], 105%.

On to `CC(C)(C)n1cc(-c2ccnc(NCCNS(=O)(=O)c3cccc4ccccc34)c2)c(-c2cccc(F)c2)n1`, for which the growth in test [1] is 4.18% (active); in test [2], -30% (active); in test [3], -73.1% (active); in test [4], -8.01% (active); in test [5], -52.3% (active); in test [6], 29.5%. Also, the growth is -68.7% (active) in test [7]; -74.8% (active) in [8]; -8.81% (active) in [9]; -19% (active) in test [10]; -37.2% (active) in test [11]; -29.6% (active) in test [12]. For the same compound, the growth in test [13] was -17.6% (active); in test [14], 27.5%; in test [15], -18.7% (active); in [16] it was 4.9% (active); in [17], -97.1% (active); in test [18], 8% (active). Moreover, the figures for the growth in test [19] and in [20] were -86.8% (active) and -2.58% (active), respectively.

Regarding `CCc1ccc(C(=O)/C=C/C23c4ccccc4C(c4ccccc42)C2C(=O)NC(=O)C23)cc1` (centres undefined), the growth is 12.6% in [1]; 8.82% (active) in test [2]; -59.9% (active) in [3]; 9.93% (active) in test [4]; -48.7% (active) in test [5]; 26.5% in test [6]. The growth is 12.9% in test [7]; 11% in test [8]; 27.8% in test [9]; -8.91% (active) in [10]; -10.3% (active) in test [11]; 1.59% (active) in [12]. For the same compound, the growth in test [13] is 26.3%; in [14], 12%; in test [15] it was -25% (active); in test [16], 13.3%; in [17], 10%; in test [18] it was -6.86% (active). Besides, the growth is -68.7% (active) in test [19] and -23.7% (active) in [20].

Consider `CN(C)CCNc1nc2c3cc(Cl)ccc3nn2c2ccccc12`, for which the growth in test [1] was 54.3%; in test [2] it was 46.5%; in test [3] it was 42%; in [4] it was 46.8%; in test [5], 4.75% (active); in test [6], 45.7%. In addition, the growth in test [7] is 26.9%; in test [8], 36.8%; in test [9] it was 52.5%; in test [10] it was 62.1%; in [11], 41.2%; in [12], 21.4%. For the same compound, the growth was 83.5% in test [13]; 41.8% in [14]; 49.5% in test [15]; 46.8% in test [16]; 56.1% in test [17]; 73.6% in [18]. The growth in test [19] was 25.9%; in test [20], 96.3%.

For the compound `O=C1c2cccc(NCCN=Cc3cc(O)ccc3O)c2C(=O)c2c(NCCN=Cc3cc(O)ccc3O)cccc21`, the growth in test [1] is -68.5% (active); in test [2], -94.8% (active); in [3], -24.6% (active); in test [4], -41% (active); in test [5], -34.2% (active); in test [6] it was -34.9% (active). In addition, the growth in test [7] is -23.6% (active); in test [8] it was -8.67% (active); in test [9] it was 57.9%; in [10], -4.47% (active); in test [11] it was 23.2%; in [12], -22.1% (active). The growth in test [13] is -22% (active); in test [14] it was -22.4% (active); in [15] it was -43.8% (active); in [16] it was -38.4% (active); in test [17] it was 4.84% (active); in test [18], 5.11% (active). For the same compound, the figures for the growth in test [19] and in test [20] were -44.9% (active) and -30.9% (active), respectively.

`CCCc1cc(NC)nc(S(=O)(=O)CC)n1`: the growth in test [1] was 109%; in test [2] it was 97.7%; in test [3] it was 110%; in [4] it was 109%; in test [5], 108%; in [6], 98.4%. Also, the growth is 99.9% in [7]; 100% in test [8]; 106% in test [9]; 99.8% in [10]; 104% in test [11]; 107% in [12]. Also, the growth is 88.6% in test [13]; 102% in test [14]; 107% in [15]; 109% in test [16]; 104% in test [17]; 93.8% in test [18]. Also, the values for the growth in [19] and in [20] were 103% and 106%, respectively.

With `COc1cc(-c2nc3cc(Cl)c(Cl)cc3[nH]2)ccc1OCC(=O)N=Nc1c(O)[nH]c2ccc([N+](=O)[O-])cc12`, the growth in test [1] was 105%; in test [2] it was 46.1%; in [3], 77.4%; in test [4], 71.9%; in test [5] it was 101%; in test [6] it was 81.4%. Also, the growth in test [7] is 101%; in test [8], 81.7%; in [9] it was 106%; in [10] it was 80.8%; in test [11] it was 103%; in [12], 110%. The growth in [13] is 92.7%; in test [14], 43.9%; in [15], 22%; in test [16] it was 56.5%; in test [17], 85.1%; in [18] it was 95.2%. The values for the growth in test [19] and in test [20] were 78.7% and 82%, respectively.

In the case of `Oc1ccc(CCn2c(O)c(/C=C3\CN=c4ccccc4=N3)sc2=S)cc1`, the growth in test [1] was 28%; in [2], 22.9%; in test [3] it was 62.3%; in [4], 26%; in test [5], 45.1%; in [6], 75%. Further, the growth in test [7] was 93.6%; in test [8], 20.7%; in [9], 71.4%; in test [10], 62.4%; in [11], 35.2%; in test [12], 62%. Moreover, the growth was 23.2% in test [13]; 82.2% in test [14]; 80.3% in test [15]; 60.2% in [16]; 88.3% in [17]; 58% in [18]. Further, the figures for the growth in test [19] and in test [20] were 10.2% and 77.5%, respectively.

In the case of `COc1ccc(C2c3sc4c(F)cccc4c3Oc3nc[nH]c(=O)c32)cc1` (centres undefined), the growth in test [1] is 98.2%; in test [2], 72.2%; in test [3] it was 94.4%; in test [4], 72.7%; in [5], 72.3%; in [6] it was 82%. The growth in [7] was 88%; in test [8], 77.4%; in test [9], 105%; in test [10] it was 91.4%; in [11], 74.9%; in [12] it was 107%. For the same compound, the growth is 88.2% in [13]; 79% in [14]; 65.8% in test [16]; 75.4% in test [17]; 60.1% in test [18]; 82.9% in test [19]. Further, in test [20], the growth was 92.6%.
